According to PubChem BioAssay (NCATS):
Records with an inconclusive call do not appear. Unmarked numbers belong to inactive results. Calls come from the whole dose curve; as a rule, active = well fitted inhibition curve with a large enough effect; inconclusive = small, poorly fitted or top-dose-only effect; inactive = flat fitted curve, though single readings scatter.

These molecules were tested on MCC-26 (assay: qHTS assay to identify novel small-molecules to repurpose for Merkel cell carcinoma treatment (AID 1296009; note: nearly all actives have a fitted effect of over 60% in size)). Conditions: MCC and control cell lines, CellTiter-Glo viability, 72 h; series mostly up to 46 µM; activity change, negative = cytotoxicity: at the top concentration.
Text: MCC is a rare and aggressive neuroendocrine skin cancer with limited treatment options. Approximately 80% of MCCs have the Merkel cell polyomavirus (MCPyV) DNA integrated into the host genome (virus-positive: VP-MCC) and viral oncogenes drive oncogenesis. The remaining MCCs are virus-negative (VN-MCC) and are caused by UV mutagenesis. To identify novel treatments for VP-MCC and/or VN-MCC we screened three VP-MCC cell lines (WAGA, MKL-1, MKL-2), three VN-MCC cell lines (MCC-13, MCC-26, UISO), and four immortalized, non-transformed control cell lines (HaCaT, HEK293T, CRL7250, NIH-3T3) against ~2,400 compounds in the NCGC Pharmaceutical Collection (NPC) and ~1,900 compounds in the Mechanism Interrogation PlatE (MiPE). Using cell viability as a readout (CellTiter-Glo assay) we found both overlapping and distinct drugs that can be repurposed for the treatment of VP-MCC and VN-MCC.
A high-throughput screen was conducted in 1536-well white flat bottom plates (Corning) on a Kalypsys robotic system. Cell lines WAGA, MKL-1, MKL-2, MCC-13, MCC-26, UISO, HaCaT, HEK293T, CRL7250, and NIH-3T3 were screened against 2 small molecule annotated drug libraries NPC and MIPE in dose response (8 and 11 pt. respectively) measuring cell viability after 72 hours of incubation. […] A 1,536 pintool (Kalypsys) was used to transfer 23 nL of compound in DMSO to the 1,536-well assay plates. After 72 hr incubation at 37 degree celsius, 2.5 uL of CellTiter-Glo (Promega) was dispensed into each well using a BiorapTR. Plates were incubated at room temperature for 10 min, transferred to a ViewLux (PerkinElmer) and the luminescence was recorded using an exposure time of 2 seconds. Relative luminescence units (RLUs) were normalized to in-plate controls (no cells as a positive (cytotoxicity) control, DMSO as negative control) and the normalized data was processed using NCATS in-house software.
% is set by controls: 0 for no effect and ±100 for the full control effect.

SMILES | activity change, negative = cytotoxicity
COc1cc2c(cc1OC)C(C(C(=O)N(CCc1ccc(OC)c(OC)c1OC)CCc1ccc(OC)c(OC)c1OC)c1ccccc1)=NCC2 (stereo not given) | -9.27%
OC[C@H]1O[C@@H](n2cnc3c(=S)nc[nH]c32)[C@H](O)[C@@H]1O | -20.3%
Nc1ccc(C(=O)O)cc1 | 7.27%
NC(CO)(CO)CO | 11.4%
C[C@H](CCC(=O)O)[C@H]1CC[C@H]2[C@@H]3C(=O)C[C@@H]4CC(=O)CC[C@]4(C)[C@H]3CC(=O)[C@]12C | 12.2%
C=CCc1ccc(O)c(OC)c1 | 12.1%
CCCCCCCCCCCCCCNCCO | -9.72%
CCCCOc1cc(C(=O)NCCN(CC)CC)c2ccccc2n1 | -9.17%
OC(CCN1CCCCC1)(c1ccccc1)c1ccccc1 | -13.3%
CNC(=O)CN(CCN(CCN(CC(=O)[O-])CC(=O)NC)CC(=O)[O-])CC(=O)[O-].O.[Gd+3] | 14.1%
CC1=C(C(=O)O)N2C(=O)[C@@H](NC(=O)[C@H](N)c3ccc(O)cc3)[C@H]2SC1 | 1.17%
Cc1c(C)n(CCN(C)C)c2ccc(C(=O)OCCN(C)C)cc12 | 8.05%
C[C@]12CCC(=O)C=C1[C@@H]1C[C@@H]1[C@H]1[C@@H]3[C@@H]4C[C@@H]4[C@@]4(CCC(=O)O4)[C@@]3(C)CC[C@@H]12 | -12.4%
CN1CCC(=C2c3ccccc3Sc3ccccc32)CC1 | -19.8%
O=C(OCC(O)CO)c1ccccc1Nc1ccnc2cc(Cl)ccc12 (stereo not given) | -11.5%
O=C(CCN1CCC(c2ccccc2)C1)c1ccc2c(c1)OCCO2 (stereo not given) | 7.75%
CCOC(=O)n1ccn(C)c1=S | -3.34%
CC1(C)O[C@@H]2C[C@H]3[C@@H]4C[C@H](F)C5=CC(=O)C=C[C@]5(C)[C@H]4[C@@H](O)C[C@]3(C)[C@]2(C(=O)CO)O1 | -2.41%
CCCCCCC[N+](CC)(CC)CCCCc1ccc(Cl)cc1 | -3.55%
O=C(Nc1ccc(Cl)c(Cl)c1)C1CC1 | 4.95%

SMILES | activity change, negative = cytotoxicity
CC(=O)OCC(=O)[C@@]12N=C(C)O[C@@H]1C[C@H]1[C@@H]3CCC4=CC(=O)C=C[C@]4(C)[C@H]3[C@@H](O)C[C@@]12C | -0.846%
CCCCCC=CCC=CCCCCCCCC(=O)OCC | 6.37%
C=C1C[C@H]2[C@@H]3C=C(C)C4=CC(=O)CC[C@]4(C)[C@H]3CC[C@]2(C)[C@@]1(OC(C)=O)C(C)=O | -5.54%
C=C(CC)C(=O)c1ccc(OCC(=O)O)c(Cl)c1Cl | 9.2%
CC(=O)OCC(=O)[C@@]1(OC(C)=O)[C@@H](C)C[C@H]2[C@@H]3C[C@H](F)C4=CC(=O)C=C[C@]4(C)[C@@]3(F)[C@@H](O)C[C@@]21C | -16%
NC(=O)c1cc[n+](CC2=C(C(=O)[O-])N3C(=O)[C@@H](NC(=O)Cc4cccs4)[C@H]3SC2)cc1 | 8.68%
CCCCS(=O)(=O)N[C@@H](Cc1ccc(OCCCCC2CCNCC2)cc1)C(=O)O | -1.2%
CCCCCCCCCCCCCCCCOP(=O)([O-])OCC[N+](C)(C)C | 9.97%
O=C(CCCN1CCC(O)(c2ccc(Br)cc2)CC1)c1ccc(F)cc1 | -13.1%
Cc1ccc(Nc2c(F)cccc2Cl)c(CC(=O)O)c1 | 5.55%
Cc1c(C)n(Cc2ccccc2)c2ccc(C(=O)OCCN(C)C)cc12 | -2.17%
O=C1OC2(c3ccc(O)cc3Oc3cc(O)ccc32)c2ccccc21 | -1.59%
C[C@@H]1C[C@H]2[C@@H]3CCC4=CC(=O)C=C[C@]4(C)[C@@]3(F)[C@@H](O)C[C@]2(C)[C@H]1C(=O)CO | -7.33%
O=C1[C@H]2CCCC[C@H]2C(=O)N1CCCCN1CCN(c2nsc3ccccc23)CC1 | 1.8%
CC(=O)[C@H]1CC[C@H]2[C@@H]3C[C@H](C)C4=CC(=O)CC[C@]4(C)[C@H]3[C@@H](O)C[C@]12C | -3.62%
COC1=CC(=O)C[C@@H](C)[C@]12Oc1c(Cl)c(OC)cc(OC)c1C2=O | -9.38%
NCCc1ccn[nH]1 | 7.58%
CCC(=O)c1c(O)cc(O)cc1O | -1.72%
CC(=O)c1ccc2c(c1)N(CCCN1CCC(CCO)CC1)c1ccccc1S2 | -6.89%
CN(C)CCOc1ccccc1Cc1ccccc1 | -1.5%
